Screening data: PubChem BioAssay, National Center for Advancing Translational Sciences (NCATS)
MCF10A rereplic: A quantitative high throughput screen for small molecules that induce DNA re-replication in MCF 10a normal breast cells; AID 624296, 2012; actives 2.9% (n = 350,000); MCF 10A DNA re-replication, Hoechst nuclear intensity, 48 h; Potency, µM (series often up to 46.1 µM), for the others: at the top dose activity, positive = re-replication, hits mostly activators; note: potency is the fitted concentration of half-maximal effect; % of control where 0% means no effect; nearly all actives have a fitted effect of over 50% in size
Vif-APOBEC3F blk: qHTS for Inhibitors of Vif-A3F Interactions: qHTS. Potency, µM (doses to about 46.1 µM), without a hit: at the top dose activity, negative = active. actives 0.2% (n = 390,000). HeLa A3F-eYFP + Vif (tagged APOBEC3F with the HIV-1 protein that degrades it), YFP fluorescence increase. AID 602313, 2012; note: potency is the fitted concentration of half-maximal effect; % of control where 0% means no effect; nearly all actives have a fitted effect of over 65% in size
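Fluorescence increase (Ex 488/Em 500-530) after overnight compound treatment at 37 deg C flags inhibition of Vif-driven A3F-eYFP loss in stable HeLa A3F-eYFP/Vif cells seeded overnight beforehand.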
Vif-A3G inh: qHTS for Inhibitors of Vif-A3G Interactions: qHTS; actives 0.076% (n = 410,000); HeLa A3G-eYFP + Vif (tagged APOBEC3G with the HIV-1 protein that degrades it), YFP fluorescence, overnight; Potency, µM (doses to about 46.1 µM), inactives show at the highest dose activity, negative = active, most hits filed as inhibitors; DNA dC->dU-editing enzyme APOBEC-3G (Homo sapiens), Q9HC16; note: potency is the fitted concentration of half-maximal effect; % is set by controls: 0 for no effect and ±100 for the full control effect; nearly all actives have a fitted effect of over 60% in size
Target sequence (Q9HC16 whole entry, looked up): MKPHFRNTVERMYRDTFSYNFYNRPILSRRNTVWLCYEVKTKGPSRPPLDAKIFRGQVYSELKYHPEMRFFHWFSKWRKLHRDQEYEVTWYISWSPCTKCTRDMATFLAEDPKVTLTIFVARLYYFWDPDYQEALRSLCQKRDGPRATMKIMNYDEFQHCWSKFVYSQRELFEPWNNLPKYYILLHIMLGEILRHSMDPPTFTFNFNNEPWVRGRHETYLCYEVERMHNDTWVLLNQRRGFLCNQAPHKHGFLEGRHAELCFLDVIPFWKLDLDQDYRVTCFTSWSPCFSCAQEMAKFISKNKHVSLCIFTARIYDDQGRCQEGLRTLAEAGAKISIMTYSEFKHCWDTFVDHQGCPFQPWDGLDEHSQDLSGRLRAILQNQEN
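Read-out is eYFP fluorescence (Ex 488/Em 500-530) from Vif-expressing HeLa A3G-eYFP cells; more signal means A3G escaped Vif-mediated degradation. Cells plated overnight, compound pinned in, incubated overnight at 37 deg C.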
SW480 rerep: A quantitative high throughput screen for small molecules that induce DNA re-replication in SW480 colon adenocarcinoma cells. SW480 DNA re-replication, Hoechst DNA content imaging, 48 h. Potency, µM (doses to about 46.1 µM), for inactives: top-dose re-replication activation, actives largely listed as activators. actives 1.8% (n = 340,000). AID 624297, 2012; note: potency is the fitted concentration of half-maximal effect; % of control where 0% means no effect; nearly all actives have a fitted effect of over 55% in size
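Image-based DNA-content assay: after two days of treatment, nuclei were labelled with the DNA dye Hoechst and imaged, and hits were compounds raising the count of nuclei showing high fluorescence intensity.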
IL-1B inflam inh: qHTS for Inhibitors of Inflammasome Signaling: IL-1-beta AlphaLISA Primary Screen; actives 4.7% (n = 360,000); THP-1 LPS/ATP IL-1B secretion, AlphaLISA, 16 h; hits give low values; activity change, % at 57.5 µM; in the data active = activity change below about -50%; inconclusive = mostly about -30% to -49%; note: % is set by controls: 0 for no effect and ±100 for the full control effect
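Secreted IL-1B measured by AlphaLISA bead assay after 16 h compound exposure of THP-1 cells; compounds (final up to 57.5 uM) added 1 h before LPS (250 ng/mL) and ATP (1.25 mM) stimulation; lower signal means less secretion.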
Giardia killer: Small Molecules that selectively kill Giardia lamblia: qHTS. Giardia lamblia trophozoite viability. activity change, % at 7.66 µM, hits read low. actives 0.15% (n = 340,000). AID 540267, 2011; in the data active = activity change below about -80%; inconclusive = between about -30% and that limit;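 note: parasites exposed to compound for two days anaerobically before the ATP read; % is set by controls: 0 for no effect and ±100 for the full control effect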
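Trophozoite viability was measured as ATP-dependent luminescence, read 15-30 min after reagent addition. Before that, parasites at 100 cells/well were exposed to compounds for 48 h, anaerobically, at 37 deg C.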
Numbers without * were called inactive; ? = inconclusive; . = no result shown. A selection: hits, their analogues and other compounds. The true share with any hit is near 6.9%. Unless noted, calls come from the whole dose curve; as a rule, active = well fitted curve in the direction sought with a large enough effect; inconclusive = small, poorly fitted or top-dose-only effect, or another doubt; inactive = no such curve, though single readings can be large; an effect the other way counts as inactive or inconclusive.

SMILES | MCF10A rereplic | Vif-APOBEC3F blk | Vif-A3G inh | SW480 rerep | IL-1B inflam inh | Giardia killer
O=C(NCc1ccc(F)cc1)C(=O)NCC1CCCN1S(=O)(=O)c1ccccc1 (configuration not stated) | 7.7% | 3.9% | -3.4% | -0.8% | -20.9 | -0.4
COC(=O)CSc1nnc(-c2sc3ccccc3c2Cl)o1 | 23.0% | 0.3% | 0.8% | -1.5% | 9.3 | -11.3
N#CC1=C(N)OC2=C(CCc3ccccc32)C1c1ccccc1 (configuration not stated) | ? | -8.6% | -13.2% | 0.731µM* | 13.0 | -8.6
CNc1nc(Cl)nc2ncn(C)c12 | 1.5% | -11.8% | 1.0% | 0.5% | -6.4 | -2.3
CCN(CCCNC(=O)CSc1cc(=O)n(CC)c2ccccc12)c1ccccc1 | . | 0.5% | 0.1% | . | . | .
Clc1cccc(CNc2ccn3nc(-c4ccccc4Cl)cc3n2)c1 | . | . | -4.0% | . | -73.4* | .
CCCN1CCc2c(sc(NC(=S)NC(=O)c3ccccc3)c2C#N)C1 | ? | 25.1µM* | -30.3% | ? | 0.0 | 16.1
CCc1nnc(NC(=O)c2cnccn2)s1 | 18.4µM* | 1.0% | -1.1% | -0.1% | 0.5 | -1.9
Cc1cc(=O)oc2cc(O)ccc12 | -28.4% | 2.8% | 0.7% | -35.1% | 12.8 | ?
O=C1CCN(Cc2ccccc2)CCN1[C@H](CO)Cc1ccccc1 | -34.7% | 0.5% | 1.6% | 5.17µM* | 11.9 | -3.8
CCOC(=O)c1c(C)oc2ccc(O)c(CN(C)C)c12 | 2.9% | 6.7% | -3.8% | -1.7% | -23.1 | 6.1
CCOCCCN1C(=O)c2[nH]nc(-c3ccccc3O)c2C1c1ccc(CC)cc1 (configuration not stated) | . | -0.5% | -11.6% | . | . | .
COc1ccc(OC)c(/C=C2\SC(=S)N(Cc3cccnc3)C2=O)c1 | 6.51µM* | ? | -19.2% | 16.4µM* | -20.8 | -3.2
CC(C)c1ccc(OCC(O)CN2CCN(c3ccccc3)CC2)cc1 (configuration not stated) | ? | 0.8% | -1.5% | ? | -73.8* | -14.5
O=C(/C=C/c1ccc(-c2ccccc2[N+](=O)[O-])o1)c1ccccc1 | ? | -6.7% | -12.6% | ? | -66.7* | -27.3
OC(COC(c1ccc(Cl)cc1)c1ccc(Cl)cc1)CN1CCCC1 (configuration not stated) | ? | 0.3% | 0.0% | ? | -51.2* | 23.2
COc1ccc(/C=N/NC(=O)c2cc3cc(OC)c(OC)cc3[nH]2)cc1 | -6.9% | -4.9% | -22.3% | -2.9% | -50.6* | -8.1
COc1ccc(C2c3ccc(O)cc3Oc3ncn(Cc4ccco4)c(=N)c32)cc1 (configuration not stated) | ? | ? | -13.1% | 0.9% | ? | 27.7
CCc1cc2c(=O)[nH]c(-c3ccccn3)nc2s1 | 11.6µM* | -12.5% | -28.8% | 6.51µM* | -95.2* | -7.1
OC(COC(c1ccccc1)c1ccccc1)CN1CCc2ccccc2C1 (configuration not stated) | ? | -19.2% | 0.6% | 29.2% | -87.0* | 3.2
CN(CCCC1CCCC1)C(=O)c1cc(COc2ccc(F)cc2F)on1 | ? | 2.7% | 0.2% | 0.9% | -51.3* | -4.5
CCc1ccc(NC(=O)Cn2c(=O)n(CCCCC(=O)NCc3ccc4c(c3)OCO4)c(=O)c3ccccc32)cc1 | . | ? | -5.2% | . | . | .
COc1ccc(-c2c(C)nn3c(NC4CCCC4)cc(C)nc23)cc1OC | -2.9% | 14.2% | -2.6% | -20.6% | -3.7 | 2.4
Fc1ccc(CNc2nc3c(-c4ccc(F)cc4)nnn3c3ccccc23)cc1 | . | -5.8% | 0.0% | . | . | .
CCOC1(OCC)C(c2ccc(N)cc2)C(C#N)(C#N)C1(OCC)OCC (configuration not stated) | 7.4% | 4.0% | 2.1% | -6.3% | -7.4 | -1.8
SMILES | MCF10A rereplic | Vif-APOBEC3F blk | Vif-A3G inh | SW480 rerep | IL-1B inflam inh | Giardia killer
O=c1[nH]nc(CNc2ccc(O)cc2)c2ccccc12 | ? | -3.6% | -1.7% | 22.3% | -101.4* | -9.4
COc1ccccc1Cn1ccn(CC(=O)Nc2c(C)cc(C)cc2C)c(=O)c1=O | . | -13.0% | -1.0% | . | . | .
CC(C)(C)C1CCC(OCC(O)CN2CCN(Cc3ccccc3)CC2)CC1 (configuration not stated) | 41.2% | -0.1% | 0.3% | 14.6µM* | -20.3 | ?
COc1ccc(-c2csc(NC(=O)Cc3ccccc3F)n2)c(OC)c1 | 27.3% | -3.9% | 0.6% | ? | -60.5* | 11.1
C(=N\Nc1nc2ccccc2[nH]1)/c1ccccc1 | 2.9% | ? | -5.3% | -1.5% | -94.5* | 28.1
CCCCn1c(N)c(N(CCOC)C(=O)CCCc2nc3ccccc3c(=O)[nH]2)c(=O)[nH]c1=O | 9.2% | ? | 1.2% | 23.1µM* | 0.8 | 3.6
COc1ccc(CNc2ncnc3c2[nH]c2ccccc23)cc1 | ? | 6.0% | -3.5% | 96.9% | -107.9* | 15.7
CCCCn1c(-c2ccc(Br)cc2F)nc2c1c(=O)[nH]c(=O)n2CC(C)C | 18.4µM* | -1.0% | -10.8% | 1.4% | -68.4* | -4.9
O=C(CCS(=O)(=O)c1ccccc1)N(CCCN1CCOCC1)c1nc2ccccc2s1 | ? | -17.4% | -28.1% | ? | -107.4* | -5.7
COc1ncnc2c1sc1nc(-c3ccccc3)c3c(c12)CCCC3 | -1.3% | -3.2% | -7.7% | -21.0% | 17.9 | ?
CSc1nc2[nH]c(=O)n(O)c(=O)c2n1Cc1ccccc1 | ? | -15.8% | ? | 2.31µM* | -9.4 | -17.8
COc1cc(CN(C(=O)c2ccc(OC(C)C)cc2)c2ccccn2)cc(OC)c1OC | . | -0.4% | 2.7% | . | . | .
O=C(NCc1cccc(C(F)(F)F)c1)c1cc(Cl)ccc1Cl | 1.1% | -1.8% | 4.1% | 10.3µM* | -24.7 | -5.7
COc1ccc(C=C2CS(=O)(=O)CC(=Cc3ccc(OC)cc3)C2=O)cc1 | . | 3.0% | ? | . | -107.4* | .
COc1cccc(C(=O)SC2=NCCS2)c1 | 14.6µM* | -5.5% | -6.9% | -0.4% | 21.7 | 1.9
Cc1ccc(Cn2c(SCC(=O)NCc3ccccc3)nc3ccsc3c2=O)cc1 | . | -8.6% | 2.5% | . | . | .
Cc1ccc(-n2c(=O)c3c(c4cc(C)ccc4n3C)n(CC(=O)NCCC3=CCCCC3)c2=O)cc1 | . | -6.6% | -4.0% | . | . | .
